Test results published in PubChem BioAssay (NCATS).
Values joined by “and” are separate entries in the source; they are usually repeats but may differ in a detail not shown here. Identical values can stand only once. Results filed as inconclusive are left out. The source holds several records for some structures; these can differ, active in one and inactive in another. Active and inactive are the calls of the source. The call rests on the fitted dose curve; in most records, active means well fitted curve in the direction sought with a large enough effect; inconclusive means small, poorly fitted or top-dose-only effect, or another doubt; inactive means no such curve, though single readings can be large; an effect the other way counts as inactive or inconclusive.

What was measured:
[1] = qHTS Screen of the MIPE 4.0 Collection Against Ewings Sarcoma (RDES) (AID 1259252); conditions: RD-ES Ewing sarcoma viability, CellTiter-Glo, 48 h; series mostly up to 45.8 µM; further: nearly all actives have a fitted effect of over 35% in size; further: potency means the concentration at half of the fitted maximal effect
Summary of the method: (§1)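 Log-phase cells in RPMI with 5% FBS attached for 4 h, then received compounds as a titration for 48 h at 37C, 5% CO2. Viability was read by CellTiter-Glo luminescence and normalized to DMSO and no-cell wells.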

[2] = qHTS Screen of the MIPE 4.0 Collection Against Ewings Sarcoma (TC71) (AID 1259253); conditions: TC71 Ewing sarcoma viability, CellTiter-Glo, 48 h; series mostly up to 45.8 µM; further: nearly all actives have a fitted effect of over 40% in size; further: potency means the concentration at half of the fitted maximal effect
Summary of the method: as §1

[3] = qHTS Screen of the MIPE 4.0 Collection Against Ewings Sarcoma (EW8) (AID 1259255); conditions: EW8 Ewing sarcoma viability, CellTiter-Glo, 48 h; series mostly up to 45.8 µM; further: nearly all actives have a fitted effect of over 35% in size; further: potency means the concentration at half of the fitted maximal effect
Summary of the method: as §1

[4] = qHTS Screen of the MIPE 4.0 Collection Against Ewings Sarcoma (TC32) (AID 1259256); conditions: TC32 Ewing sarcoma viability, CellTiter-Glo, 48 h; series mostly up to 45.8 µM; further: nearly all actives have a fitted effect of over 45% in size; further: potency means the concentration at half of the fitted maximal effect
Summary of the method: as §1

[5] = Identifying Small Molecule Inhibitors of Pancreatic Cancer Stem Cells (A278, Adherent) (AID 1259361); conditions: series mostly up to 46.1 µM; further: nearly all actives have a fitted effect of over 35% in size
Summary of the method: (§2)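 Spheroids grown 14 days in stem cell media on hydrogel-coated nonadherent plates; 2D lines seeded directly. Compounds added after 4 h attachment, 48 h at 37C, 5% CO2; CellTiter-Glo luminescence normalized to DMSO (no inhibition) and no-cell wells (full inhibition).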

[6] = Identifying Small Molecule Inhibitors of Pancreatic Cancer Stem Cells (Panc1, Adherent) (AID 1259362); conditions: Potency: viability; series mostly up to 46.1 µM; further: potency means the concentration at half of the fitted maximal effect
Summary of the method: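 Endpoint: ATP-based luminescence, 48 h drug exposure. Bortezomib at 9.2 uM final as full-kill control; DMSO vehicle as negative control; activity normalized between vehicle and cell-free wells.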

[7] = P-glycoprotein substrates identified in KB-8-5-11 adenocarcinoma cell line, qHTS therapeutic library screen (AID 1346987); conditions: KB-8-5-11 (P-gp overexpressing) viability, CellTiter-Glo, 72 h; series mostly up to 44.5 µM; further: nearly all actives have a fitted effect of over 65% in size; further: potency means the concentration at half of the fitted maximal effect
Summary of the method: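 Luminescence from CellTiter-Glo, read 5 min after addition, quantified survival of KB-8-5-11 (P-gp-overexpressing) cells exposed to compounds for 72 h. AC50 was derived from concentration-response curves.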

[8] = NS1 protein of Zika virus - qHTS assay to identify small molecule inhibitors in human HEK 293 cells (AID 1347053); conditions: HEK293 ZIKV MR766 infection, NS1 TR-FRET, 24 h; series mostly up to 46.1 µM; further: nearly all actives have a fitted effect of over 55% in size; further: potency means the concentration at half of the fitted maximal effect
Summary of the method: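 Read-out is a two-antibody TR-FRET for ZIKV NS1, normalized between uninfected cells and infected cells. Compound added 1 h before MR766 infection at MOI 0.5; human HEK 293 cells incubated 24 h, 37 C.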

[9] = Identifying Small Molecule Inhibitors of Pancreatic Cancer Stem Cells (SN12C, Spheroid) (AID 1259360); conditions: Potency: SN12C spheroid viability; series mostly up to 46.1 µM; further: potency means the concentration at half of the fitted maximal effect
Summary of the method: as §2

[10] = P-glycoprotein substrates identified in KB-3-1 adenocarcinoma cell line, qHTS therapeutic library screen (AID 1346986); conditions: KB-3-1 parental cells viability, CellTiter-Glo, 72 h; series mostly up to 44.5 µM; further: nearly all actives have a fitted effect of over 60% in size;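 further: potency means the concentration at half of the fitted maximal effect; potency is for cytotoxicity meaning loss of cell viability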
Summary of the method: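 In 1536-well format, 500 cells/well received pinned compound titrations and were incubated 72 h, 5% CO2. Viability was read by CellTiter-Glo; cytotoxic if AC50 < 10 uM and efficacy >50%.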

CS(=O)(=O)N1CCN(Cc2cc3nc(-c4cccc5[nH]ncc45)nc(N4CCOCC4)c3s2)CC1
active: Potency [1] 1.18 µM | Potency [2] 5.9 µM | Potency [3] 1.66 µM | Potency [4] 0.418 µM | IC50 (viability decrease) [5] 0.372 µM | Potency [6] 0.59 µM | Potency [7] 2.91 µM | Potency [8] 4.69 µM

CN(C)CC=CC(=O)Nc1cc2c(Nc3ccc(F)c(Cl)c3)ncnc2cc1O[C@H]1CCOC1
active: Potency [1] 18.7 µM | Potency [2] 16.6 µM | Potency [3] 20.9 µM | Potency [4] 16.6 µM | Potency [9] 23.5 µM | IC50 (viability decrease) [5] 23.5 µM | Potency [6] 1.48 µM | Potency [7] 9.35 µM
inactive: Potency [8]

C1Cc2[nH]nc(-c3nn[nH]n3)c2C1
inactive: Potency [1] | Potency [2] | Potency [3] | Potency [4] | Potency [9] | IC50 (viability decrease) [5] | Potency [10] | Potency [7] | Potency [8]

Cn1cncc1[C@@](N)(c1ccc(Cl)cc1)c1ccc2c(c1)c(-c1cccc(Cl)c1)cc(=O)n2C
active: Potency [1] 7.43 µM | Potency [2] 4.69 µM | Potency [3] 5.26 µM | Potency [4] 5.9 µM | IC50 (viability decrease) [5] 23.5 µM | Potency [7] 3.72 µM

C=C1C(=CC=C2CCC[C@]3(C)[C@@H]([C@H](C)C=C[C@H](C)C(C)C)CC[C@@H]23)C[C@@H](O)C[C@@H]1O
active: Potency [1] 0.332 µM | Potency [2] 0.743 µM | Potency [3] 2.35 µM | Potency [4] 0.833 µM | Potency [6] 26.4 µM
inactive: Potency [9] | Potency [10] | Potency [7]

CC(C)[C@H](C(=O)Nc1ccc(C(=O)NO)cc1)c1ccccc1
active: Potency [1] 0.833 µM | Potency [2] 0.662 µM | Potency [3] 0.526 µM | Potency [4] 0.526 µM | IC50 (viability decrease) [5] 0.833 µM | Potency [6] 0.418 µM

Nc1nc(-c2nn(Cc3ccccc3F)c3ncccc23)nc(N)c1N1CCOCC1
inactive: Potency [1] | Potency [2] | Potency [3] | Potency [4] | Potency [9] | IC50 (viability decrease) [5] | Potency [7] | Potency [8]

CC(C)c1ccccc1Cc1cc(C(=O)Nc2ccc(S(=O)(=O)c3ccccc3C(C)(C)C)cc2)c(O)c(O)c1O
inactive: Potency [9]
active: Potency [1] 7.43 µM | Potency [2] 7.43 µM | Potency [3] 8.33 µM | Potency [4] 8.33 µM | Potency [7] 9.35 µM

CC(C)=CCCC(C)=CCCC(C)=CCSc1ccccc1C(=O)O
active: Potency [1] 2.35 µM | Potency [2] 2.35 µM | Potency [3] 2.64 µM | Potency [4] 1.87 µM | Potency [7] 1.32 µM
inactive: Potency [9]

COc1ccc(OC)c(-c2nnc3ccc(-c4ccc(OC)c(O[C@@H]5CCOC5)c4)nn23)c1
active: Potency [1] 16.6 µM | Potency [2] 16.6 µM | Potency [3] 11.8 µM | Potency [4] 16.6 µM | Potency [9] 18.7 µM | IC50 (viability decrease) [5] 5.9 µM | Potency [8] 9.35 µM

Cn1c(=O)n(-c2ccc(C(C)(C)C#N)cc2)c2c3cc(-c4cnc5ccccc5c4)ccc3ncc21
active: Potency [1] 0.0469 µM | Potency [2] 0.059 µM | Potency [3] 0.0296 µM | Potency [4] 0.0332 µM | Potency [9] 0.148 µM | Potency [7] 366 nM and 18.7 nM

CC(=O)SC[C@@H](C)C(=O)N1CCC[C@H]1C(=O)N[C@@H](Cc1ccccc1)C(=O)O
inactive: Potency [1] | Potency [2] | Potency [3] | Potency [4] | Potency [9] | Potency [6] | Potency [7]

Nc1ccccc1NC(=O)c1ccc(CNC(=O)OCc2cccnc2)cc1
inactive: Potency [9] | IC50 (viability decrease) [5] | Potency [8]
active: Potency [1] 9.35 µM | Potency [2] 2.35 µM | Potency [3] 2.35 µM | Potency [4] 1.66 µM | Potency [7] 11.8 µM and 9.2 µM

COc1cc2ncn(-c3cc(OCc4ccccc4C(F)(F)F)c(C(N)=O)s3)c2cc1OC
inactive: Potency [9]
active: Potency [1] 4.18 µM | Potency [2] 1.48 µM | Potency [3] 1.32 µM | Potency [4] 1.32 µM | IC50 (viability decrease) [5] 1.48 µM | Potency [7] 0.935 µM

O=C(Nc1ncc(-c2cc(C(F)F)nn2-c2c(Cl)cccc2Cl)s1)C1CC1
active: Potency [1] 0.418 µM | Potency [2] 0.743 µM | Potency [3] 0.469 µM | Potency [4] 0.469 µM | Potency [7] 662 nM and 731 nM

CC(C)Nc1cc(C(F)(F)F)cc2nc(NC(=O)c3cccnc3)nn12
inactive: Potency [3] | Potency [4] | Potency [10] | Potency [7] | Potency [8]
active: Potency [1] 11.8 µM | Potency [2] 13.2 µM

CS(=O)(=O)c1ccc(-c2cnc(N)c(C(=O)Nc3ccccc3)n2)cc1
active: Potency [2] 10.5 µM | Potency [3] 13.2 µM | Potency [4] 4.18 µM
inactive: Potency [1] | Potency [10] | Potency [7]

CC1(C)CC(=O)c2c(C(F)(F)F)nn(-c3ccc(C(N)=O)c(NC4CCC(OC(=O)CN)CC4)c3)c2C1 (stereo not drawn)
active: Potency [1] 0.166 µM | Potency [2] 0.166 µM | Potency [3] 0.209 µM | Potency [4] 0.132 µM | Potency [7] 662 nM and 820 nM

CCCn1c(=O)c2[nH]c(-c3cnn(Cc4cccc(C(F)(F)F)c4)c3)nc2n(CC)c1=O
inactive: Potency [1] | Potency [2] | Potency [3] | Potency [4] | Potency [10] | Potency [8]

O=C(Nc1nc2cccc(-c3ccc(CN4CCS(=O)(=O)CC4)cc3)n2n1)C1CC1
inactive: Potency [8]
active: Potency [1] 16.6 µM | Potency [2] 9.35 µM | Potency [3] 9.35 µM | Potency [4] 8.33 µM | Potency [10] 20.6 µM

Cc1ccc(NC(=O)C2(c3ccc4c(c3)OC(F)(F)O4)CC2)nc1-c1cccc(C(=O)O)c1
inactive: Potency [10]
active: Potency [1] 0.0526 µM | Potency [2] 0.0372 µM | Potency [3] 0.0469 µM | Potency [4] 0.0526 µM | Potency [8] 0.0372 µM

Cc1c(CN2CCN(S(C)(=O)=O)CC2)sc2c(N3CCOCC3)nc(-c3cnc(N)nc3)nc12
active: Potency [1] 0.059 µM | Potency [2] 0.0662 µM | Potency [3] 0.0662 µM | Potency [4] 0.0372 µM | Potency [7] 41.8 nM and 291 nM

CCCCCCCCCC(=O)N[C@@H](Cc1c[nH]c2ccccc12)C(=O)N[C@H](CC(N)=O)C(=O)N[C@@H](CC(=O)O)C(=O)N[C@@H]1C(=O)NCC(=O)N[C@@H](CCCN)C(=O)N[C@@H](CC(=O)O)C(=O)N[C@H](C)C(=O)N[C@@H](CC(=O)O)C(=O)NCC(=O)N[C@H](CO)C(=O)N[C@@H]([C@@H](C)CC(=O)O)C(=O)N[C@@H](CC(=O)c2ccccc2N)C(=O)O[C@@H]1C
inactive: Potency [1] | Potency [2] | Potency [3] | Potency [4] | Potency [10] | Potency [8]

COc1cc(C)c(Sc2cnc(NC(=O)c3ccc(CNC(C)C(C)C)cc3)s2)cc1C(=O)N1CCN(C(C)=O)CC1 (stereo not drawn)
inactive: Potency [7]
active: Potency [1] 14.8 µM | Potency [2] 18.7 µM | Potency [3] 3.72 µM | Potency [4] 5.9 µM

O=C(CCCCCCC(=O)Nc1ccc([C@H]2O[C@@H](CSc3nc(-c4ccccc4)c(-c4ccccc4)o3)C[C@@H](c3ccc(CO)cc3)O2)cc1)NO
11.8 µM (active) and inactive: Potency [7]
active: Potency [1] 7.43 µM | Potency [2] 13.2 µM | Potency [3] 4.69 µM | Potency [4] 13.2 µM

Clc1cccc(-c2nnnn2Cc2cccnc2)c1Cl
inactive: Potency [1] | Potency [2] | Potency [3] | Potency [4] | Potency [10] | Potency [7]

CN(C)c1nc(Cc2ccc(NC(=O)c3ccc4ccccc4c3)cc2)nc(Cl)c1CC(=O)O
inactive: Potency [1] | Potency [2] | Potency [3] | Potency [4] | Potency [10] | Potency [7] | Potency [8]

CN(C1CCc2c(c3ccccc3n2CC(=O)O)C1)S(=O)(=O)c1ccc(F)cc1 (stereo not drawn)
inactive: Potency [1] | Potency [2] | Potency [3] | Potency [4] | Potency [10] | Potency [7] | Potency [8]

NCC(=O)Nc1ccc(-n2nc(C(F)(F)F)cc2-c2ccc3c(ccc4ccccc43)c2)cc1
active: Potency [1] 20.9 µM | Potency [2] 4.18 µM | Potency [3] 18.7 µM | Potency [4] 20.9 µM | Potency [7] 14.8 µM and 10.3 µM
